Among all 310,000 compounds or so, about 14,000 (4.5%) showed an effect of 50% or more. The effect is printed as a negative number. Only a selection was taken, and strong results are over-represented in it overall.
Molecular target: human ether-à-go-go-related gene (hERG) potassium channel (human, UniProt Q12809)
Assay: primary screen, population patch clamp on CHO cells stably expressing hERG; higher = less effect of the substance
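Also: peak tail current of the secondary pulse compared with the same well before compound.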

Chain of human ether-à-go-go-related gene (hERG) potassium channel (Q12809 whole entry, looked up): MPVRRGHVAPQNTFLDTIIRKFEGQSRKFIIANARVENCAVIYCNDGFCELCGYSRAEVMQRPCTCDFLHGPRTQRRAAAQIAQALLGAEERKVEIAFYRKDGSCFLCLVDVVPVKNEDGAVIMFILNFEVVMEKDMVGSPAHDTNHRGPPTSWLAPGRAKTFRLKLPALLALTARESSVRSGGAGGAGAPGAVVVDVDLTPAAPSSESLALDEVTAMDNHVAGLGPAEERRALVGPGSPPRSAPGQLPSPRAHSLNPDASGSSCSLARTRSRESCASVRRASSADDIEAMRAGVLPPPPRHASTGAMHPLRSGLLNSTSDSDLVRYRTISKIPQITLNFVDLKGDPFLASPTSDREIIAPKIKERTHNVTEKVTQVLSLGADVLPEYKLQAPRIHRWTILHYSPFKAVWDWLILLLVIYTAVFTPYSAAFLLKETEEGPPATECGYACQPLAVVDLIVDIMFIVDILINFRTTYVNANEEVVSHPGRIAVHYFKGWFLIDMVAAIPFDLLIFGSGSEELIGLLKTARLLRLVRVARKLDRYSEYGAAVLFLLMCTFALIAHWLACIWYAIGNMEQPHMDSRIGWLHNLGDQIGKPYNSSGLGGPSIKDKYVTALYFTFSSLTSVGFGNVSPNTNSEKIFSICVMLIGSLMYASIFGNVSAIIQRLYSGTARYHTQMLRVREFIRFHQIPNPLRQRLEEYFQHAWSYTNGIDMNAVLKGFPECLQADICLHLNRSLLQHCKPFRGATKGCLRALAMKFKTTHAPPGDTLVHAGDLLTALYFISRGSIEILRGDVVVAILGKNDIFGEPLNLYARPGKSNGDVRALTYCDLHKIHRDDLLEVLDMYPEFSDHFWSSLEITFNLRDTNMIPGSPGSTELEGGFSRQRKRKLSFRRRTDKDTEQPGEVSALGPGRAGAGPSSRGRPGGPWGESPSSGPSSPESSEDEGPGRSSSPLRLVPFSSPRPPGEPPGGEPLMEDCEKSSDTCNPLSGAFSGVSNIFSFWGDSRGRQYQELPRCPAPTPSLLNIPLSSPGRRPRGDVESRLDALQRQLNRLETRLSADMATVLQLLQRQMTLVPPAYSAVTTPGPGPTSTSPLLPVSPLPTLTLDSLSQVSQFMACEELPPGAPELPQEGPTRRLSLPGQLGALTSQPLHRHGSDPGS

Row | SMILES | hERG current change (%, negative = inhibition) at 10uM [%]
1 | CCn1c(SCC(=O)NCC(=O)Nc2ccc(F)cc2)nnc1-c1cccs1 | -25.1
2 | Cc1ccsc1C(=O)C1CCCN(Cc2cccc(OCCO)c2)C1 (centres unmarked) | -16.3
3 | CCc1nccn1CCC(=O)NC1CC(C)(C)Cc2c1cnn2-c1ccc(OC)cc1 (centres unmarked) | -16.2
4 | Cn1c(CNC(=O)c2ccco2)nnc1SCC(=O)c1ccccc1 | 10.6
5 | Cc1ccc(CNc2ccc3c(c2)ncn3C(C)(C)C)cc1 | -72.5
6 | CCCCCn1c(NC(=O)c2ccco2)c(C(=O)OCC)c2nc3ccccc3nc21 | -80.4
7 | CCc1noc(C)c1C(=O)N1CCCC(CCC(=O)NCc2cccc(OC)c2)C1 (centres unmarked) | 20.2
8 | CCc1noc(C)c1C(=O)Nc1ccc(Cl)c(S(=O)(=O)N2CCCCC2)c1 | -71.2
9 | O=C(Nc1cccc(O)c1)C1CC(c2c(F)cccc2Cl)=NO1 (centres unmarked) | -15.6
10 | Cc1[nH]c2ccc(C(=O)OC(C)C(=O)N(C)c3ccccc3)cc2c1C (centres unmarked) | 1.13
11 | Cc1ccc(OCC(=O)N/N=C\c2ccco2)c(C)c1 | -38
12 | O=C(O)C1CC(=O)N(c2ccc(F)c(F)c2)C1 (centres unmarked) | 13
13 | OCCC1CN(Cc2cccc(C(F)(F)F)c2)CCN1Cc1ccccc1 (centres unmarked) | -46.2
14 | O=S(=O)(c1ccccc1)N1CCC(O)(CN2CCN(c3ccccc3)CC2)CC1 | 12.2
15 | Cc1noc(C)c1C(=O)OCC(=O)N1CCN(S(=O)(=O)c2ccc3ccccc3c2)CC1 | -0.697
16 | Cc1cccn2c(=O)c3cc(C(=O)NC4CCS(=O)(=O)C4)n(Cc4ccccc4)c3nc12 (centres unmarked) | -4.36
17 | CCCn1c(-c2cccc(F)c2)nc2c1c(=O)[nH]c(=O)n2Cc1ccccc1 | 17.5
18 | CCn1c(SCC(=O)NCCc2ccccc2)nnc1-c1cccs1 | -27.6
19 | COc1ccc(-c2nc(CN3CCN(Cc4cccc(F)c4)CC3)c(C)o2)cc1 | -46.6
20 | Cc1ccc(C(=O)OCC(=O)NCc2ccco2)cc1 | -8.9
21 | CCCn1cc(CN2CCC(Cc3ccccc3)(C(=O)OCC)CC2)c(C)n1 | -60.4
22 | CSc1ccccc1C(=O)NCC(c1ccco1)N(C)C (centres unmarked) | 16.9
23 | Cc1ccc(C(CC(=O)N2CCCC2)c2ccccc2)c(O)c1C (centres unmarked) | -57.9

Row | SMILES | hERG current change (%, negative = inhibition) at 10uM [%]
24 | COc1ccc(OC)c(Nc2nnc(C)c(=O)[nH]2)c1 | 6.27
25 | COc1ccc(C(=O)NC(=S)Nc2ccccc2F)cc1 | 9.53
26 | Cn1c(SCC(=O)Nc2ccccc2)nnc1C(F)(F)F | 32.6
27 | CCCSc1nnc(CNS(=O)(=O)c2ccc(C)cc2)n1C | 8.4
28 | CCOc1ccc(-c2cc(C)[n+](CCO)c(-c3ccc(OCC)cc3)c2)cc1.[O-][Cl+3]([O-])([O-])[O-] | -62.6
29 | COc1ccc(NC(C)=[N+](C)CCNS(=O)(=O)c2ccc(Cl)cc2)cc1Cl.[I-] | -69.5
30 | Cc1occc1C(=O)Nc1ccc2c(c1)OCO2 | -7.71
31 | Cc1ccccc1OCCNc1cc(N2CCCCC2)ccc1[N+](=O)[O-] | -17.2
32 | CCc1nnc(NC(=O)CN2CCN(c3nc(-c4ccccc4)cs3)CC2)s1 | -11.8
33 | CCOC(=O)C1=C(C)N=c2s/c(=C\c3ccc(O)c([N+](=O)[O-])c3)c(=O)n2C1c1ccccc1OC (centres unmarked) | -61.7
34 | COCc1ccc(CN2CCC(C(=O)Nc3cccc(-c4cscn4)c3)CC2)o1 | -18.9
35 | CCn1c(NC2CCCCC2)nc2ccccc21 | -15
36 | O=C(Nc1ccccc1C(=O)N1CCCC1)c1cccc(S(=O)(=O)N2CCCCC2)c1 | -12.1
37 | CCS(=O)(=O)N1CCC(C(=O)NCCCN2CCN(c3ccccc3F)CC2)CC1 | -16.3
38 | CC1(c2nnc(-c3ccccc3)o2)CC(c2c(Cl)cccc2Cl)=NO1 (centres unmarked) | 23.4
39 | Cc1ccc(NCc2nnc(SCC(=O)NCc3ccco3)n2CC2CCCO2)cc1Cl (centres unmarked) | -7.7
40 | COc1ccc(C2CC(c3ccc(OC)cc3)n3nc(NC(=O)c4ccco4)nc3N2)cc1 (centres unmarked) | -19.2
41 | Cn1c(=O)c2c(nc(NCCCO)n2C/C=C/c2ccccc2)n(C)c1=O | -21
42 | O=C(CSc1nnc(-c2ccc(F)cc2)o1)N1CCN(C(=O)c2ccco2)CC1 | -38.4
43 | CCOc1ccccc1/C=N/Nc1cc(C)nc2ccc(C)cc12 | 8.9
44 | CCc1c(C)sc2nc3c(C(=O)N4CCOCC4)cc(C(=O)c4ccccc4O)cn3c(=O)c12 | -10.7
45 | CCOc1ccccc1NC(=O)CSc1nnc2ccc(-c3ccncc3)nn12 | -54.3
46 | Cc1cccc(N(CC(=O)N/N=C/c2ccc(OCC(=O)NCc3ccco3)cc2)S(C)(=O)=O)c1C | 4.14

Row | SMILES | hERG current change (%, negative = inhibition) at 10uM [%]
47 | O=C(c1ccccc1-n1cccc1)N1N=C(C(F)F)CC1(O)C(F)F (centres unmarked) | -63.2
48 | CCN(CC)C(=O)Cn1cnc2sc(C(=O)Nc3cc(OC)c(OC)c(OC)c3)c(C)c2c1=O | 14.5
49 | COC(=O)c1cc(S(=O)(=O)NCC2CCN(Cc3ccc(C)cc3)CC2)c[nH]1 | -73.8
50 | O=C(NCC1CCCO1)c1onc(CSc2cccc3ccccc23)c1C(=O)O (centres unmarked) | 14.4
51 | O=C1CCN(Cc2ccccc2)CCN1[C@H](CO)Cc1ccccc1 | 14.5
52 | CNC(=O)COC(=O)c1cc(-c2ccccc2)nn1-c1ccccc1 | -5.35
53 | Cc1noc(C)c1S(=O)(=O)N1CCN(c2ccc([N+](=O)[O-])cc2)CC1 | -69
54 | O=C(NCc1ccco1)c1ccccc1NC(=O)C1CC(=O)N(c2ccc(Cl)cc2)C1 (centres unmarked) | -78.4
55 | OCCC1CN(Cc2cc(F)ccc2-n2cccn2)CCN1C1CCCC1 (centres unmarked) | -29
56 | O=C(NCCCc1nc2ccccc2[nH]1)c1cccs1 | -5.12
57 | CN1CCN(C(=O)C2CCN(S(=O)(=O)c3ccc(F)cc3)CC2)CC1 | 5.18
58 | Cc1cc(NC(=O)c2ccccc2)sc1C | 5.55
59 | N#Cc1cc(Oc2ccc(Cl)cc2)c(N2CCOCC2)cc1C#N | -1.79
60 | COc1ccccc1N1CCN(C(=O)C2CCCN(S(=O)(=O)c3ccc(C)cc3)C2)CC1 (centres unmarked) | -38.3
61 | O=C(c1cnn(-c2ccccc2)c1-n1cccc1)N1CCN(C2CCCCC2)CC1 | -67.2
62 | N#Cc1ccc(OCC(=O)N(C2CCCCC2)C2CCS(=O)(=O)C2)cc1 (centres unmarked) | -50.1
63 | COc1cccc(CC2(CO)CCCN(C(=O)c3cc[n+]([O-])cc3)C2)c1 (centres unmarked) | 10.4
64 | Cn1c(=O)c2sccc2n2c(CCCC(=O)N3CCN(c4ccccn4)CC3)nnc12 | -11.1
65 | O=C(c1ccc(Cl)cc1)C1CCCN(Cc2cccc3cccnc23)C1 (centres unmarked) | -75.9
66 | CC(NC(=O)c1cc([N+](=O)[O-])cc([N+](=O)[O-])c1)C1CC2CCC1C2 (centres unmarked) | -7.55
67 | COc1cccc(-n2c(SCC(N)=O)nc3c([nH]c4ccccc43)c2=O)c1 | -0.054
68 | O=C(Nc1ccccc1NC(=O)NC1CCCCC1)NC1CCCCC1 | 0.961
69 | O=C(O)C1CCCN(S(=O)(=O)c2cccs2)C1 (centres unmarked) | 4.67

Row | SMILES | hERG current change (%, negative = inhibition) at 10uM [%]
70 | CCc1cccc(NC(=O)C2CC2c2ccccc2)c1 (centres unmarked) | 14.5
71 | NS(=O)(=O)c1ccc(NC(=S)Nc2ccc(Br)c(Cl)c2)cc1 | 21.3
72 | Cc1ccc(OCC(=O)N2CCN(Cc3ccc4c(c3)OCO4)CC2)cc1.O=C(O)C(=O)O | -15.7
73 | O=C(CCCc1nc2ccccc2s1)NCc1cccnc1 | 0.483
74 | Cc1ccc(NC(=O)CCN2CCC(C)CC2)cc1.Cl | 18.6
75 | O=C(c1ccc(F)cc1)C(Cc1ccccc1)N1CCCCC1 (centres unmarked) | 1.82
76 | CCn1nc(C)cc1C(=O)N1CCc2c([nH]c3ccccc23)C1c1cc(F)ccc1F (centres unmarked) | -1.16
77 | CCOc1cc(N2CCOCC2)c(OCC)cc1NC(=O)CN1C(=O)NC2(CCCCC2)C1=O | -69.7
78 | Cc1cc2oc(=O)cc(C)c2cc1NC(=O)CCC(=O)O | 7.75
79 | O=C(Cn1cc2c(n1)CCCC2)NC1CCN(Cc2ccccc2)CC1 | -8.32
80 | Cc1ccc2nc(C)cc(Nc3ccc([N+](=O)[O-])cc3)c2c1 | -14.4
81 | Cc1cccc(-n2[nH]c3c4c(ccc3c2=O)C(=O)c2ccccc2C4=O)c1 | 4.95
82 | CC1=C(C(=O)OCC2CCCO2)C(c2ccc(Cl)c(Cl)c2)NC(=O)N1 (centres unmarked) | 11.4
83 | CCN(CC)CCNC(=O)c1cn(CC)c2ccc(S(=O)(=O)N3CCOCC3)cc2c1=O | 14.6
84 | O=C(c1ccc(CS(=O)c2ccccc2Cl)o1)N1CCCCCC1 (centres unmarked) | 14.5
85 | COc1ccc(C2C(C#N)=C(N)OC3=C2C(=O)CC(C)(C)C3)cc1Cn1cc([N+](=O)[O-])cn1 (centres unmarked) | -6.92
86 | C=CCN(c1ccccc1)S(=O)(=O)c1cccc(C(=O)NCC(c2cccs2)N2CCOCC2)c1 (centres unmarked) | -18.7
87 | COc1cc(N2C(=O)CC(=O)NC2=O)cc(OC)c1OC | 17.1
88 | CCC(C)(C)n1nnnc1C(C(C)C)N1CCC(C(N)=O)CC1 (centres unmarked) | 10.4
89 | COc1cc(Br)cc(CN2CCN(C=O)CC2)c1O | -2.6
90 | Cc1ccc(C(=O)NC(=S)NNC(=O)COc2ccccc2C)cc1 | 15.3
91 | Cc1cccc(Nc2ccc([N+](=O)[O-])cn2)c1 | 10.9
92 | O=C(Nc1cccc(NC(=O)c2ccccc2Cl)c1)c1cccs1 | 2.54

From publication PMC4336329 (PLoS ONE, 2015)
